Molecules are shown by their SMILES. Compounds without any hit were thinned out: in the full panel of roughly 83,000, 20% have a hit.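 48-hour exposure, single concentration, 96-well plates; percent growth endpoint where 0 means no net growth. Active: below 10.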 Values without a mark were called inactive. The source made the active and inactive calls.

Among the test systems are OVCAR-8 ovarian; OVCAR-5 ovarian; OVCAR-4 ovarian; SK-OV-3 ovarian; IGROV1 ovarian; OVCAR-3 ovarian; HS 578T breast; NCI/ADR-RES ovarian; T-47D breast; RPMI-8226 leukemia.
Assay in all cases: NCI-60 one-dose screen, 48 h (100 = growth as untreated, 0 = no growth, -100 = all killed)
Conditions in all cases: 10 µM unless noted

`COc1cc(C(=O)Nc2ccc(-c3nc4ccccc4[nH]3)cc2)cc(OC)c1OC`: the growth was 27.1% in the assay with OVCAR-8 ovarian; 83.5% in the assay with OVCAR-5 ovarian; 61.6% in the assay on OVCAR-4 ovarian; 56.1% in the assay on SK-OV-3 ovarian; 46.8% in the assay with IGROV1 ovarian; 9.3% (active) in the assay with OVCAR-3 ovarian. Besides, the results for the growth in the assay with HS 578T breast, with NCI/ADR-RES ovarian and with T-47D breast were 72.5%, 52.5% and 60%, respectively.

For `CC(=S)NC(=O)C(=O)/C=C1/NC(=O)C(=O)S1`, the growth is 106% in the assay on OVCAR-8 ovarian; 107% in the assay on OVCAR-5 ovarian; 106% in the assay with OVCAR-4 ovarian; 122% with SK-OV-3 ovarian; 109% with IGROV1 ovarian; 122% in the assay on OVCAR-3 ovarian. For the same compound, the figures for the growth in the assay on HS 578T breast, with NCI/ADR-RES ovarian and with T-47D breast were 107%, 103% and 107%, respectively.

Consider `Cn1c(=O)n(C)c2cc(CNCCNc3ccnc4cc(Cl)ccc34)ccc21`, for which the growth in the assay with RPMI-8226 leukemia was 34.1%; with OVCAR-4 ovarian it was 81.5%; in the assay on SK-OV-3 ovarian it was 86.2%; with IGROV1 ovarian, 98.8%; with OVCAR-3 ovarian, 89.3%; in the assay with HS 578T breast it was 77.6%. In addition, the figures for the growth in the assay on NCI/ADR-RES ovarian and in the assay with T-47D breast were 80.3% and 82.4%, respectively.

`Cn1c(C(=O)c2cccc3ccccc23)nc2ccccc21`: the growth in the assay with OVCAR-8 ovarian is -1.81% (active); in the assay on OVCAR-5 ovarian, 49%; in the assay on OVCAR-4 ovarian, 19.9%; in the assay on SK-OV-3 ovarian, 22%; in the assay with IGROV1 ovarian, -6.8% (active); in the assay on OVCAR-3 ovarian, 29.6%. The growth is 45.7% in the assay on HS 578T breast, 4.01% (active) in the assay with NCI/ADR-RES ovarian and 17% in the assay on T-47D breast.

Turning to `COc1cccc(C2=NN3C(C2)c2ccccc2OC3c2ccc(/C=C3\SC(=O)NC3=O)cc2)c1` (stereo not drawn), the growth in the assay on OVCAR-8 ovarian was 94.8%; with OVCAR-5 ovarian, 108%; with OVCAR-4 ovarian it was 103%; with SK-OV-3 ovarian it was 96.8%; with IGROV1 ovarian, 100%; with OVCAR-3 ovarian, 102%. The growth was 96.4% in the assay with HS 578T breast, 111% with NCI/ADR-RES ovarian and 100% in the assay with T-47D breast.

Consider `O=C(NC1C(O)OC(CO)C(O)C1O)NS(=O)(=O)c1ccc(Cl)cc1` (stereo not drawn), for which the growth is 102% in the assay on OVCAR-8 ovarian; 99.7% in the assay on OVCAR-5 ovarian; 105% with OVCAR-4 ovarian; 105% in the assay on SK-OV-3 ovarian; 107% with IGROV1 ovarian; 112% in the assay with OVCAR-3 ovarian. Besides, the results for the growth with HS 578T breast, in the assay on NCI/ADR-RES ovarian and in the assay on T-47D breast were 98.7%, 105% and 91.3%, respectively.

On to `COC(=O)[C@@H]1CCCN1C(=O)[C@H]1CCCN1C(=O)[C@@H](Cc1c[nH]c2ccccc12)NC(=S)Nc1cc(C(F)(F)F)cc(C(F)(F)F)c1`, for which the growth was 61.3% with OVCAR-8 ovarian; 60.1% with OVCAR-5 ovarian; 47.2% in the assay on OVCAR-4 ovarian; 69.6% in the assay with SK-OV-3 ovarian; 29.2% in the assay on IGROV1 ovarian; 47% in the assay with OVCAR-3 ovarian. Further, the growth with NCI/ADR-RES ovarian is 67.1%; in the assay on T-47D breast, 37.3%.

In the case of `CCOC(=O)c1sc(-c2ccc(OS(=O)(=O)c3ccc(Br)s3)c(C=O)c2)nc1C`, the growth in the assay on OVCAR-8 ovarian is 3.64% (active); with OVCAR-5 ovarian, 61.2%; with OVCAR-4 ovarian, 7.2% (active); in the assay with SK-OV-3 ovarian it was 97.2%; in the assay on IGROV1 ovarian, 3.38% (active); with HS 578T breast it was 27.6%. Besides, the growth in the assay on NCI/ADR-RES ovarian is -8.08% (active); with T-47D breast, 30.8%.

Regarding `Cc1[nH]c2ccccc2c(=O)c1CC=C(Cl)Cl`, the growth is -84% (active) in the assay with OVCAR-8 ovarian; 40.1% in the assay on OVCAR-5 ovarian; -18.6% (active) in the assay with OVCAR-4 ovarian; 86.5% with SK-OV-3 ovarian; 29.4% with IGROV1 ovarian; 40.9% with OVCAR-3 ovarian. Besides, the growth in the assay with NCI/ADR-RES ovarian is 52.4%; with T-47D breast, -26.4% (active).

As for `O=C(Nc1ccc(F)cc1F)c1cc(I)ccc1O`, the growth with RPMI-8226 leukemia is -2.64% (active); with OVCAR-5 ovarian, 32.6%; in the assay with SK-OV-3 ovarian, -13.8% (active); in the assay with IGROV1 ovarian it was 22%; in the assay on OVCAR-3 ovarian, 8.96% (active); with HS 578T breast, 10%. The figures for the growth in the assay on NCI/ADR-RES ovarian and with T-47D breast were 8.58% (active) and -9.33% (active), respectively.

`CN=c1ccc2nc3ccc(N)cc3sc-2c1`: the growth with OVCAR-8 ovarian was 2.77% (active); with OVCAR-5 ovarian it was 24.6%; in the assay on OVCAR-4 ovarian, -11.2% (active); in the assay on SK-OV-3 ovarian it was 30.1%; in the assay with IGROV1 ovarian, 22.3%; with OVCAR-3 ovarian, 10.8%. Besides, the growth in the assay on HS 578T breast is 59%; in the assay on NCI/ADR-RES ovarian it was 5.34% (active); in the assay with T-47D breast, 20.1%.

With `CCOC(=O)c1sc(-c2ccc(OS(=O)(=O)C[C@]34CCC(CC3=O)C4(C)C)c(C=O)c2)nc1C`, the growth is 11.6% in the assay with OVCAR-8 ovarian; 46.9% in the assay on OVCAR-5 ovarian; 18.6% in the assay with OVCAR-4 ovarian; 46% in the assay on SK-OV-3 ovarian; -21.8% (active) with IGROV1 ovarian; -5% (active) with OVCAR-3 ovarian. The growth in the assay with HS 578T breast is 31.6%; with NCI/ADR-RES ovarian, 11%.

On to `FC(F)(F)c1cccc(Nc2nc3ccccc3nc2Nc2cccc(C(F)(F)F)c2)c1`, for which the growth in the assay with OVCAR-8 ovarian is -24.3% (active); with OVCAR-5 ovarian it was 4.13% (active); in the assay with OVCAR-4 ovarian, 11.7%; with SK-OV-3 ovarian, 32%; with IGROV1 ovarian, -58.2% (active); with OVCAR-3 ovarian, -29.7% (active). Further, the growth was 77.9% with NCI/ADR-RES ovarian and -61.7% (active) with T-47D breast.

For `COC(=O)/C(CCC=C(C)C)=C1\[C@@H](OC(C)=O)C[C@@]2(C)[C@H]1C[C@@H](O)[C@H]1[C@@]3(C)CC[C@H](NCCCNCCCCNCCCN)[C@@H](C)[C@@H]3CC[C@@]12C`, the growth with RPMI-8226 leukemia was 20.2%; with OVCAR-5 ovarian it was 88.1%; in the assay on OVCAR-4 ovarian, 85.1%; with IGROV1 ovarian, 41.9%; in the assay on HS 578T breast, 82.7%; in the assay on NCI/ADR-RES ovarian it was 65.9%. In addition, in the assay with T-47D breast, the growth is 57%.

As to `COc1ccc(Cn2cc(Cn3c(=O)c(-c4nc5ccccc5[nH]4)cc4ccccc43)nn2)c(OC)c1OC`, the growth in the assay with RPMI-8226 leukemia is 16.1%; in the assay with OVCAR-5 ovarian, 19.1%; in the assay on OVCAR-4 ovarian, 0.605% (active); in the assay on IGROV1 ovarian, 27%; with OVCAR-3 ovarian, -32.5% (active); in the assay with NCI/ADR-RES ovarian, -2.32% (active). For the same compound, in the assay on T-47D breast, the growth is 29.7%.

On to `CCCCCCn1c(=N)n(CC(O)COc2cccc(C)c2)c2ccccc21` (stereo not drawn), for which the growth in the assay with OVCAR-8 ovarian was -67.1% (active); in the assay with OVCAR-5 ovarian it was -7.84% (active); in the assay on OVCAR-4 ovarian it was -31.9% (active); in the assay on SK-OV-3 ovarian it was 37.3%; in the assay on IGROV1 ovarian it was -58.1% (active); in the assay on OVCAR-3 ovarian it was 23.3%. In addition, the growth in the assay on HS 578T breast is -5.09% (active); with NCI/ADR-RES ovarian, -2.54% (active); with T-47D breast it was 52.6%.

These data come from PubChem BioAssay (NCI).
